Laboratory results reported in PubChem BioAssay (NCATS).
Inconclusive results are not listed. Entries that show only a call come without a potency. Calls of active or inactive are those of the source. Calls follow the shape of the dose curve; as a rule, active = well fitted cell-killing curve with a large enough effect; inconclusive = small, poorly fitted or top-dose-only effect, or effect the other way; inactive = flat fitted curve, though single readings scatter.

Experiments:
Tov-21-G = experiment: Primary qHTS to identify gynecologic anti-cancer compounds using libraries of approved drugs and bioactive compounds (AID 1345084); conditions: Gynecologic cancer cell panel viability, ATPlite luminescence, 48 h; series mostly up to 57.5 µM; also: nearly all actives have a fitted effect of over 55% in size
In short: (§1)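 Luminescence from the ATPlite ATP-monitoring reagent indicates viable cell number; lower signal means cytotoxicity. Cells received compound 16 h after seeding and were exposed for 48 h across five concentrations.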

Tov112D = experiment: as above; conditions: Gynecologic cancer cell panel viability, ATPlite luminescence, 48 h; series mostly up to 57.5 µM
In short: as §1

Structure (SMILES) | Potency (Tov-21-G) | Potency (Tov112D)
CC(=O)c1ccc2c(c1)[C@H](NC(=O)c1ccc(F)c(Cl)c1)[C@H](O)C(C)(C)O2 | inactive | inactive
Cc1ccc(C2(C(=O)N3CCC(n4nc(-c5ccccc5)oc4=O)CC3)CC2)cc1 | inactive | inactive
O=S1(=O)CCN(Cc2cc(NCC3CCOCC3)c3[nH]c(-c4ccccc4)cc3c2)CC1 | inactive | inactive
CCCc1cc(C)n(C)c(=O)c1CN(C)C(=O)c1cc(-c2ccc(N3CCN(C(C)C)CC3)nc2)cc2c1cnn2C(C)C | inactive | inactive
Cc1cn2c(n1)Cc1ccc(Cl)cc1C(c1ccc(N)cc1)=N2 | inactive | inactive
COc1cc(C#N)ccc1S(=O)(=O)Nc1ccc2c(c1)cc(C)c(=O)n2C | inactive | inactive
C[C@H](Nc1cc2c(-c3ccc4c(c3)OCO4)noc2cn1)c1ccccc1 | inactive | inactive
O=c1[nH]c2ccccc2n1CCN1CCN(c2cccc(C(F)(F)F)c2)CC1 | inactive | inactive
CC(C)(C)Oc1ccc(OCC2Cc3ccccc3CN2C(=O)c2cccc3ccccc23)cc1 (centres undefined) | inactive | inactive
Cc1c(C(=O)Nc2ccc(N3CCC(N4CCOCC4)CC3)c(C#N)c2)cnn1-c1ccc(Cl)cc1 | inactive | inactive
C=C1C(=O)O[C@@H]2C[C@H](C)C3=CC(=O)[C@H](O)[C@@]3(C)C[C@H]12 | inactive | inactive
CCO[C@H]1CN(C2CCC(O)(c3ccc4c(c3)OCO4)CC2)C[C@@H]1NC(=O)CNC(=O)c1cccc(C(F)(F)F)c1 (some centres undefined) | inactive | inactive
CC(C)C(C)C(O)C1CC23CC(=O)C4(O)C(=C2CCC3C1C)C=CC1(O)CC(O)CCC14C (centres undefined) | inactive | inactive
C=C1C(=O)OC2/C=C(\C)CC/C=C(\C)CC(OC(C)=O)C12 (centres undefined) | inactive | inactive
Cc1ccc(-c2ncccn2)c(C(=O)N2C[C@H](COc3ccc(F)cn3)CC[C@H]2C)c1 | inactive | inactive
C=C(C)C(=O)O[C@H]1/C(C=O)=C\CC/C(CO)=C/[C@H]2OC(=O)C(=C)[C@@H]2[C@@H]1OC | inactive | inactive
CCN1CCN(Cc2ccc(C(=O)Nc3ccc(C)c(Oc4ccc5c(c4)CC(=O)N5)c3)cc2C(F)(F)F)CC1 | inactive | inactive
COc1ccc(C(=O)Nc2c(Cl)cncc2Cl)cc1OC1CCCC1 | inactive | inactive
COC(=O)c1ccc2c(c1)[nH]c1ncnc(NCCCN3CCCCC3)c12 | inactive | inactive
O=c1[nH]c2ccc(C#CCN3CCC(Cc4ccccc4)CC3)cc2[nH]1 | inactive | inactive
CCCc1ccc(OCC(=O)N(Cc2nc(-c3cccnc3)no2)C(C)C)cc1 | inactive | inactive
COc1cc(/C=C2\CC[C@H]3COC[C@@H](c4cc(F)c(F)c(F)c4)N3C2=O)ccc1-n1cnc(C)c1 | inactive | inactive
